# Experimental data: PubChem BioAssay AID1259240 (Keith Lab, Institute of Cancer Science, University of …, 2017)
# A number with no mark means an inactive call. Activity calls are given as the source filed them. No stated cut-off is given here; in the data, active means fold change mostly below about -2 (no sharp cut-off); inactive means mostly above about -1.8.
# Experiment: TERT promoter activity modulators, primary screen, cell-based, luciferase reporter, human (AID 1259240)
# Details: A2780 TERT promoter luciferase reporter, 16 h; at 20 µM, fold versus average of vehicle-only wells
Structure (SMILES),fold change,outcome
O=C(CSc1c2c(nc3cc(Cl)ccc13)CCCC2)Nc1nccs1,-3.17 (active),
O=C1CCCC2=C1C(c1ccccc1Cl)n1nc(-c3ccccc3)nc1N2 (centres undefined),,inactive
COc1ccc(-c2nnc3c4ccccc4c(C)nn23)cc1S(=O)(=O)NC(C)C,-1.07,
CC(C)OCCCNC(=O)Cc1ccc(NC2=NC3CS(=O)(=O)CC3S2)cc1 (centres undefined),-1.17,
COC(=O)c1ccc(CSc2nc(-c3ccco3)cc(C(F)(F)F)n2)o1,-2.77 (active),
CC1(C)CC(=O)c2sc(NC(=O)c3ccccc3)nc2C1,-1.97,
Cn1c(=O)c2cc(S(=O)(=O)NCCC(=O)NC3CCCCCC3)ccc2n(C)c1=O,1.3,
O=C(NCc1cccnc1)c1cccc(NC2=NC3CS(=O)(=O)CC3S2)c1 (centres undefined),-1.24,
S=c1nc(-c2ccccc2)n(CCCn2ccnc2)c2c1CCCC2,1.02,
CSc1nsc(SC)c1C(=O)NCCNS(=O)(=O)c1ccc(C)cc1,-1.37,
CCOC(=O)N1CCC(Nc2c(NCCN3CCCCC3CC)c(=O)c2=O)CC1 (centres undefined),-1.19,
Cc1nc2cc(-c3ccccc3)nn2c(C)c1CCC(=O)O,-6.77 (active),
Cc1ccn2c(NC(=O)C(C)C)c(-c3ccc(F)cc3)nc2c1,-1.4,
c1cc2nncn2nc1NCCCN1CCOCC1,-1.08,
O=C1CC(c2ccc(F)c(F)c2)c2cc3c(cc2N1)OCO3 (centres undefined),1.27,
CCCN(CCC)C(=O)Cn1c(=O)oc2cc(S(=O)(=O)N3CC(C)CC(C)C3)ccc21 (centres undefined),1.03,
CN(CC(=O)Nc1ccc(Br)cc1)S(=O)(=O)c1ccc2c(c1)CCC(=O)N2,-1.38,
O=C(ON=C1CCCC1)c1sc2ccccc2c1Cl,-1.7,
O=C(CCSc1nc(-c2ccc3c(c2)OCO3)cc(C(F)(F)F)n1)N1CCCCC1,-1.15,
COc1ccc(-c2c(C)oc3c(CN4CCN(C)CC4)c(O)ccc3c2=O)cc1,1.02,

Structure (SMILES),fold change,outcome
CCN1C(=O)/C(=c2\sc3nc(-c4cccc(C)c4)nn3c2=O)c2cc(Br)ccc21,-1.02,
COc1cccc(-c2nc(S(=O)(=O)c3ccc(C)cc3)c(N(C)C)o2)c1,-1.82,
O=C(Cn1ncc2c3ccccc3n(Cc3ccc(Cl)cc3)c2c1=O)NC1CC1,-1.11,
COC(=O)c1nc2n(n1)C(c1ccc(C)cc1)C1=C(CCCC1=O)N2 (centres undefined),,inactive
CN1C(=O)C(O)(CC(=O)c2ccccc2O)c2cc(Br)ccc21 (centres undefined),1.07,
O=C1Nc2ccc(Br)cc2/C1=C\c1nc2ccccc2c(=O)n1-c1cccc(C(=O)O)c1,,inactive
CC1CCC(NC(=O)Cn2c(=O)c(C(F)(F)F)nc3ccccc32)CC1 (centres undefined),-1.07,
Cc1c(C(=O)N2CCOCC2)sc2nc3n(c(=O)c12)N=C(c1ccc(Cl)cc1)CS3,1.21,
CC(C)C(NS(=O)(=O)c1cccc2nsnc12)C(=O)N1CCCCCC1 (centres undefined),1.11,
Cc1nc2c3ccccc3n3c(CCCC(=O)NCc4ccccn4)nnc3n2n1,-1.25,
CCOc1ccc(/C=c2\sc3nc(=O)c(Cc4ccc(Cl)cc4)nn3c2=O)cc1OC,1.07,
O=C(NCc1ccc(Cl)cc1)c1c[nH]n2c(=O)cc(C3CCNCC3)nc12,-1.87,
Fc1ccccc1Nc1nc2ccccc2n2nnnc12,1.5,
COc1cc(NC(=O)c2onc(C)c2Cl)cc(OC)c1OC,1.32,
Cc1c(Cl)cccc1NS(=O)(=O)c1cccc2cccnc12,-1.05,
COc1ccc(S(=O)(=O)n2nc(-c3ccc(Cl)cc3)cc2N)cc1OC,1.41,
CC1(C)CNC(=O)c2sc(NC(=O)CN3CCOCC3)nc2C1,-1.75,
Cc1cc(C(=O)N2CCN(Cc3ccc4c(c3)OCO4)CC2)on1,1.36,
COC(=O)c1ccc(CSc2nc(-c3ccco3)nc3c2c(=O)n(C)c(=O)n3C)o1,-1.08,
